Results from PubChem BioAssay AID1159580 (chemical genetic matrix, 2015).
Values joined by “and” are separate entries in the source; they are usually repeats but may differ in a detail not shown here. Equal values may be shown once. In all, about 5,500 compounds went through this assay and about 2,000 (36%) were called active. Roughly 18% stayed inconclusive and do not appear here. Rule as the data show it: active = normalized growth mostly below about 0.91 (no sharp cut-off); inconclusive = no clear call, values can overlap the other calls; inactive = mostly above about 0.92. This is one part of the list.

Test: chemical genetic growth profiling, strain panel (AID 1159580);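 also: tested at 20 µM; growth read once vehicle control cultures reached saturation at 30 °C; 1 = growth at the plate median or of vehicle wells; lower values mean less growth of the strain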
Conditions: growth OD
[1] = S. cerevisiae deletion strains, locus YDL101C, strain DUN1, hits give low values
[2] = S. cerevisiae deletion strains, locus YHR030C, strain SLT2, hits give low values
[3] = S. cerevisiae deletion strains, locus YHR079C, strain IRE1, hits give low values
[4] = S. cerevisiae deletion strains, locus YJL095W, strain BCK1, hits give low values
[5] = S. cerevisiae deletion strains, locus YJR066W, strain TOR1, hits give low values
[6] = S. cerevisiae deletion strains, locus YLR113W, strain HOG1, hits give low values
[7] = S. cerevisiae deletion strains, locus YNL183C, strain NPR1, hits give low values
[8] = S. cerevisiae deletion strains, locus YOR061W, strain CKA2, hits give low values
[9] = S. cerevisiae deletion strains, locus YOR231W, strain MKK1, hits give low values
[10] = S. cerevisiae deletion strains, locus YPL256C, strain CLN2, hits give low values

Measured: normalized growth

CC(=O)Nc1ccc(S(=O)(=O)Nc2ccc([N+](=O)[O-])cc2)cc1
inactive: S. cerevisiae deletion strains, locus YAL013W, strain DEP1, hits give low values 1.01 | S. cerevisiae deletion strains, locus YBR021W, strain FUR4, hits give low values 0.97 | S. cerevisiae deletion strains, locus YBR229C, strain ROT2, hits give low values 1.01 | S. cerevisiae deletion strains, locus YCL029C, strain bik1, hits give low values 1.01 | S. cerevisiae deletion strains, locus YDL035C, strain GPR1, hits give low values 1.01 | S. cerevisiae deletion strains, locus YDL074C, strain BRE1, hits give low values 0.986 | [1] 1 | S. cerevisiae deletion strains, locus YDL134C, strain PPH21, hits give low values 1 | S. cerevisiae deletion strains, locus YDL185W, strain tfp1, hits give low values 0.999 | S. cerevisiae deletion strains, locus YDL192W, strain arf1, hits give low values 1.01 | S. cerevisiae deletion strains, locus YDR101C, strain arx1, hits give low values 0.99 | S. cerevisiae deletion strains, locus YDR150W, strain NUM1, hits give low values 1.02 | S. cerevisiae deletion strains, locus YDR162C, strain NBP2, hits give low values 1.01 | S. cerevisiae deletion strains, locus YDR318W, strain mcm21, hits give low values 0.991 | S. cerevisiae deletion strains, locus YDR388W, hits give low values 0.999 | S. cerevisiae deletion strains, locus YDR502C, strain sam2, hits give low values 1 | S. cerevisiae deletion strains, locus YEL061C, strain CIN8, hits give low values 1.01 | S. cerevisiae deletion strains, locus YER110C, hits give low values 0.997 | S. cerevisiae deletion strains, locus YER155C, strain BEM2, hits give low values 1 | S. cerevisiae deletion strains, locus YER167W, strain BCK2, hits give low values 1.01 | S. cerevisiae deletion strains, locus YGL078C, strain dbp3, hits give low values 1 | S. cerevisiae deletion strains, locus YGL086W, strain mad1, hits give low values 1 | S. cerevisiae deletion strains, locus YGL248W, strain PDE1, hits give low values 1 | S. cerevisiae deletion strains, locus YGR078C, strain PAC10, hits give low values 0.995 | S. cerevisiae deletion strains, locus YGR135W, strain pre9, hits give low values 0.996 | S. cerevisiae deletion strains, locus YGR229C, strain SMI1, hits give low values 1.01 | S. cerevisiae deletion strains, locus YGR252W, strain gcn5, hits give low values 0.955 | [2] 1.01 and 1 | S. cerevisiae deletion strains, locus YHR079C, strain IRE1 (second series), hits give low values 0.997 | [3] 0.984 | S. cerevisiae deletion strains, locus YHR094C, strain hxt1, hits give low values 1 | S. cerevisiae deletion strains, locus YHR129C, strain ARP1, hits give low values 1 | S. cerevisiae deletion strains, locus YHR200W, strain rpn10, hits give low values 0.992 | S. cerevisiae deletion strains, locus YIL066C, strain RNR3, hits give low values 1.02 | S. cerevisiae deletion strains, locus YIL073C, strain SPO22, hits give low values 1.05 | S. cerevisiae deletion strains, locus YIL125W, strain kgd1, hits give low values 0.996 | S. cerevisiae deletion strains, locus YIR030C, strain dcg1, hits give low values 1.01 | [4] 0.994 and 0.998 | S. cerevisiae deletion strains, locus YJL134W, strain LCB3, hits give low values 1.01 | S. cerevisiae deletion strains, locus YJL168C, strain set2, hits give low values 0.989 | S. cerevisiae deletion strains, locus YJL187C, strain SWE1 (second series), hits give low values 1.01 | S. cerevisiae deletion strains, locus YJR043C, strain POL32, hits give low values 0.995 | [5] 0.93 | S. cerevisiae deletion strains, locus YJR075W, strain HOC1, hits give low values 1.01 | S. cerevisiae deletion strains, locus YKL009W, strain mrt4, hits give low values 1.09 | S. cerevisiae deletion strains, locus YKL068W, hits give low values 1 | S. cerevisiae deletion strains, locus YKL085W, strain MDH1 (second series), hits give low values 1.01 | S. cerevisiae deletion strains, locus YKL085W, strain MDH1, hits give low values 1.01 | S. cerevisiae deletion strains, locus YKL190W, strain CNB1, hits give low values 1.01 | S. cerevisiae deletion strains, locus YKR001C, strain vps1, hits give low values 1.01 | S. cerevisiae deletion strains, locus YLR039C, strain RIC1, hits give low values 1.04 | S. cerevisiae deletion strains, locus YLR058C, strain SHM2, hits give low values 1.01 | S. cerevisiae deletion strains, locus YLR102C, strain apc9, hits give low values 0.994 | [6] 0.969 | S. cerevisiae deletion strains, locus YLR262C, strain YPT6, hits give low values 1.04 | S. cerevisiae deletion strains, locus YLR268W, strain sec22, hits give low values 0.993 | S. cerevisiae deletion strains, locus YLR330W, strain CHS5, hits give low values 1.01 | S. cerevisiae deletion strains, locus YLR342W, strain FKS1 (second series), hits give low values 0.995 | S. cerevisiae deletion strains, locus YLR371W, strain rom2, hits give low values 0.994 | S. cerevisiae deletion strains, locus YLR418C, strain cdc73, hits give low values 0.949 | S. cerevisiae deletion strains, locus YML016C, strain PPZ1, hits give low values 1.01 | S. cerevisiae deletion strains, locus YML032C, strain rad52, hits give low values 0.987 | S. cerevisiae deletion strains, locus YML124C, strain tub3, hits give low values 1 | S. cerevisiae deletion strains, locus YMR078C, strain ctf18, hits give low values 0.993 | S. cerevisiae deletion strains, locus YMR223W, strain ubp8, hits give low values 1 | S. cerevisiae deletion strains, locus YMR263W, strain SAP30, hits give low values 1.01 | S. cerevisiae deletion strains, locus YMR307W, strain GAS1, hits give low values 0.989 | S. cerevisiae deletion strains, locus YNL067W, strain RPL9B, hits give low values 1.01 | S. cerevisiae deletion strains, locus YNL128W, strain TEP1, hits give low values 1.01 | S. cerevisiae deletion strains, locus YNL153C, strain GIM3, hits give low values 0.995 | [7] 0.941 | S. cerevisiae deletion strains, locus YNL233W, strain BNI4, hits give low values 1 | S. cerevisiae deletion strains, locus YNL250W, strain rad50, hits give low values 0.996 | S. cerevisiae deletion strains, locus YNL271C, strain bni1, hits give low values 1 | S. cerevisiae deletion strains, locus YNL298W, strain CLA4, hits give low values 1 | S. cerevisiae deletion strains, locus YNL307C, strain MCK1, hits give low values 1 | S. cerevisiae deletion strains, locus YNL322C, strain KRE1, hits give low values 1 | S. cerevisiae deletion strains, locus YNR052C, strain pop2, hits give low values 1 | S. cerevisiae deletion strains, locus YOL006C, strain TOP1, hits give low values 0.975 | S. cerevisiae deletion strains, locus YOL012C, strain htz1 1.05 | S. cerevisiae deletion strains, locus YOL147C, strain pex11, hits give low values 0.996 | [8] 1.01 | S. cerevisiae deletion strains, locus YOR069W, strain VPS5, hits give low values 1 | S. cerevisiae deletion strains, locus YOR136W, strain idh2, hits give low values 0.998 | S. cerevisiae deletion strains, locus YOR144C, strain elg1, hits give low values 0.997 | S. cerevisiae deletion strains, locus YOR184W, strain ser1, hits give low values 1 | [9] 0.989 | S. cerevisiae deletion strains, locus YOR316C, strain cot1, hits give low values 1 | S. cerevisiae deletion strains, locus YPL055C, strain LGE1, hits give low values 1.03 | S. cerevisiae deletion strains, locus YPL241C, strain CIN2, hits give low values 1.01 | [10] 0.989 | S. cerevisiae deletion strains, locus YPR119W, strain clb2, hits give low values 0.998 | S. cerevisiae deletion strains, locus YPR141C, strain kar3, hits give low values 1 | S. cerevisiae deletion strains, locus YPR163C, strain tif3, hits give low values 1.01 | S. cerevisiae deletion strains, locus YPR167C, strain met16, hits give low values 0.992 | S. cerevisiae deletion strains, strain wtn01, hits give low values 0.988 | S. cerevisiae strains, strain wild type, hits give low values 1.01

CC(=O)Nc1ccc(/C=C/[N+](=O)[O-])cc1
inactive: S. cerevisiae deletion strains, locus YAR019C, strain CDC15, hits give low values 0.977 | S. cerevisiae deletion strains, locus YBL105C, strain PKC1, hits give low values 0.972 | S. cerevisiae deletion strains, locus YBR135W, strain CKS1, hits give low values 0.976 | S. cerevisiae deletion strains, locus YBR136W, strain MEC1, hits give low values 0.964 | S. cerevisiae deletion strains, locus YBR160W, strain CDC28, hits give low values 0.98 | S. cerevisiae deletion strains, locus YDL017W, strain CDC7, hits give low values 0.98 | S. cerevisiae deletion strains, locus YDL028C, strain MPS1, hits give low values 0.973 | [1] 0.994 | S. cerevisiae deletion strains, locus YDL108W, strain KIN28, hits give low values 0.972 | S. cerevisiae deletion strains, locus YDL132W, strain cdc53, hits give low values 0.975 | S. cerevisiae deletion strains, locus YDL214C, strain PRR2, hits give low values 0.857 | S. cerevisiae deletion strains, locus YDR052C, strain DBF4, hits give low values 0.98 | S. cerevisiae deletion strains, locus YDR054C, strain cdc34, hits give low values 0.974 | S. cerevisiae deletion strains, locus YDR226W, strain ADK1, hits give low values 0.975 | S. cerevisiae deletion strains, locus YDR477W, strain SNF1, hits give low values 0.809 | S. cerevisiae deletion strains, locus YER123W, strain YCK3, hits give low values 0.679 | S. cerevisiae deletion strains, locus YER133W, strain GLC7, hits give low values 0.806 | S. cerevisiae deletion strains, locus YFL009W, strain cdc4, hits give low values 0.974 | S. cerevisiae deletion strains, locus YFL029C, strain CAK1, hits give low values 0.962 | S. cerevisiae deletion strains, locus YFR003C, strain YPI1, hits give low values 0.982 | S. cerevisiae deletion strains, locus YFR028C, strain CDC14, hits give low values 0.972 | S. cerevisiae deletion strains, locus YGR040W, strain KSS1, hits give low values 0.807 | S. cerevisiae deletion strains, locus YGR052W, strain FMP48, hits give low values 0.843 | S. cerevisiae deletion strains, locus YGR092W, strain DBF2, hits give low values 0.816 | [3] 0.809 | S. cerevisiae deletion strains, locus YHR082C, strain KSP1, hits give low values 0.804 | S. cerevisiae deletion strains, locus YHR205W, strain SCH9, hits give low values 0.723 | S. cerevisiae deletion strains, locus YIL147C, strain SLN1, hits give low values 0.97 | [4] 0.78 | S. cerevisiae deletion strains, locus YJL128C, strain PBS2, hits give low values 0.969 | S. cerevisiae deletion strains, locus YJL157C, strain FAR1, hits give low values 0.844 | S. cerevisiae deletion strains, locus YJR016C, strain ILV3, hits give low values 0.981 | S. cerevisiae deletion strains, locus YJR066W, strain TOR1 (second series), hits give low values 0.732 | [5] 0.684 | S. cerevisiae deletion strains, locus YKL048C, strain ELM1, hits give low values 0.864 | S. cerevisiae deletion strains, locus YKL067W, strain YNK1, hits give low values 0.852 | S. cerevisiae deletion strains, locus YKL101W, strain HSL1, hits give low values 0.795 | S. cerevisiae deletion strains, locus YKL193C, strain SDS22, hits give low values 0.977 | S. cerevisiae deletion strains, locus YKL203C, strain TOR2, hits give low values 0.852 | S. cerevisiae deletion strains, locus YLR133W, strain CKI1, hits give low values 0.861 | S. cerevisiae deletion strains, locus YLR403W, strain SFP1, hits give low values 0.818 | S. cerevisiae deletion strains, locus YML070W, strain DAK1, hits give low values 0.804 | S. cerevisiae deletion strains, locus YMR001C, strain CDC5, hits give low values 0.971 | S. cerevisiae deletion strains, locus YMR205C, strain PFK2 (second series), hits give low values 0.868 | S. cerevisiae deletion strains, locus YMR277W, strain FCP1, hits give low values 0.976 | S. cerevisiae deletion strains, locus YNL006W, strain LST8, hits give low values 0.996 | S. cerevisiae deletion strains, locus YNL020C, strain ARK1, hits give low values 0.88 | S. cerevisiae deletion strains, locus YNL161W, strain CBK1, hits give low values 0.973 | [7] 0.782 | S. cerevisiae deletion strains, locus YNL207W, strain RIO2, hits give low values 0.978 | S. cerevisiae deletion strains, locus YNL222W, strain SSU72, hits give low values 0.975 | S. cerevisiae deletion strains, locus YNL307C, strain MCK1 (second series), hits give low values 0.78 | S. cerevisiae deletion strains, locus YOL078W, strain AVO1, hits give low values 0.97 | S. cerevisiae deletion strains, locus YOL136C, strain PFK27, hits give low values 0.829 | [8] 0.882 | S. cerevisiae deletion strains, locus YOR119C, strain RIO1, hits give low values 0.855 | [9] 0.786 | S. cerevisiae deletion strains, locus YOR329C, strain SCD5, hits give low values 0.985 | S. cerevisiae deletion strains, locus YPL031C, strain PHO85, hits give low values 0.794 | S. cerevisiae deletion strains, locus YPL153C, strain RAD53, hits give low values 0.776 | S. cerevisiae deletion strains, locus YPL204W, strain HRR25, hits give low values 0.791 | S. cerevisiae deletion strains, locus YPL209C, strain IPL1, hits give low values 0.98 | S. cerevisiae deletion strains, locus YPR025C, strain CCL1, hits give low values 0.982 | S. cerevisiae deletion strains, locus YPR106W, strain ISR1, hits give low values 0.988 | S. cerevisiae deletion strains, locus YPR111W, strain DBF20, hits give low values 0.984 | S. cerevisiae deletion strains, strain NNK1, hits give low values 0.999 | S. cerevisiae deletion strains, strain TSCII, hits give low values 0.969
active: S. cerevisiae deletion strains, locus YFR019W, strain FAB1, hits give low values 0.629 | [2] 0.697 | [6] 0.628 | [10] 0.642
